Out of some 3,000 compounds screened, about 1,800 (60%) were called active.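 How the source made its calls: active means activation at or above a set limit, or at least 3 SD above the negative control mean; inactive means the rest.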 So high a share suggests a set chosen from earlier hits. Only a sample is shown.

Data on two compounds can be found in PubChem BioAssay AID1259319 (Sanford-Burnham Center for Chemical Genomics, 2017).

The target in this assay is Nuclear receptor subfamily 1 group D member 1 (Homo sapiens) (UniProt P20393). Kind of assay: modulators of Rev-erb alpha DNA binding, confirmation, biochemical, FITC-DNA, fluorescence polarization, single point (AID 1259319).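 Further: 0% = 35 nM protein with DMSO and 100% = 750 nM protein high control.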 The following applies: 90 min, at 25 µM, hits give high values. (Polarisation of emitted light reports the rotation of a fluorescent probe.)
Sequence of Nuclear receptor subfamily 1 group D member 1 (Homo sapiens) (P20393 whole entry, looked up): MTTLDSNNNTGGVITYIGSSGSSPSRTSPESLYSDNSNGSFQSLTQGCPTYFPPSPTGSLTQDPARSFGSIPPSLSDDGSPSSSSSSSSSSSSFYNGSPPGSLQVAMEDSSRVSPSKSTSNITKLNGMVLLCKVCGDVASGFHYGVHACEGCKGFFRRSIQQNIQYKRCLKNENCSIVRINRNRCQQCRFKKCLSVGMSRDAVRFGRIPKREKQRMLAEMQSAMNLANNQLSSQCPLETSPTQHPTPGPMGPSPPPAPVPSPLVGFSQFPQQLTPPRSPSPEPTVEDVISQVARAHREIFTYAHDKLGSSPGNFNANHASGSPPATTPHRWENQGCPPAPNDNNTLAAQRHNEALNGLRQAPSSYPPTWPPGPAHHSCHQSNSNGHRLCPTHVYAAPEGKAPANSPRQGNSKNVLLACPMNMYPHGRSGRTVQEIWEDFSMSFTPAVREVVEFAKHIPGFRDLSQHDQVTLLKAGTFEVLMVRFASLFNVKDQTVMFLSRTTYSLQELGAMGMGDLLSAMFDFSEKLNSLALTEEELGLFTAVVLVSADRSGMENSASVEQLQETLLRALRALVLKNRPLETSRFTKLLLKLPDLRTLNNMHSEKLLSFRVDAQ
Consider `COc1ccccc1N=Nc1c(O)[nH]c(=S)[nH]c1=O`, for which the activation was 41% (active).

`COC(=O)CN(CCCl)P1(=O)OCCCN1CCCl` (configuration not stated): the activation was -6.07% (inactive).
